Assay results as given in PubChem BioAssay (NCATS).
“And” between values parts separate entries of the source, which are not always exact repeats. Equal entries are not always repeated. Results filed as inconclusive are left out. Entries that show only a call come without a potency. The source holds several records for some structures; these can differ, active in one and inactive in another. The source made the active and inactive calls. The call rests on the fitted dose curve; in most records, active means well fitted inhibition curve with a large enough effect; inconclusive means small, poorly fitted or top-dose-only effect; inactive means flat fitted curve, though single readings scatter.

Key:
Assay in all cases: qHTS profiling for inhibitors of Plasmodium falciparum proliferation (AID 504749); further: nearly all actives have a fitted effect of over 60% in size
Conditions in all cases: P. falciparum in erythrocytes, SYBR Green DNA, 72 h; series mostly up to 28.7 µM
CP260 = system: CP260
Outline: (§1)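 In a 72 h erythrocytic culture (37 C, humidified, 5% CO2) at 2.5% hematocrit and 0.3% starting parasitemia, compounds were tested; SYBR Green I in detergent lysis buffer stained parasite DNA overnight.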

CP262 = system: CP262
Outline: as §1

CP265 = system: CP265
Outline: as §1

CP266 = system: CP266
Outline: as §1

CP268 = system: CP268
Outline: as §1

CP269 = system: CP269
Outline: as §1

CP286 = system: CP286
Outline: as §1

CP291 = system: CP291
Outline: as §1

CP297 = system: CP297
Outline: as §1

CP305 = system: CP305
Outline: as §1
Potency means the concentration at half of the fitted maximal effect.

Structure (SMILES) | Potency (CP260) | Potency (CP262) | Potency (CP265) | Potency (CP266) | Potency (CP268) | Potency (CP269) | Potency (CP286) | Potency (CP291) | Potency (CP297) | Potency (CP305)
CCCCCl | inactive | inactive | inactive | inactive | inactive | inactive | inactive | inactive | inactive | inactive
CCCC(C)C1(CC)C(=O)NC(=O)NC1=O (centres undefined) | inactive | inactive | inactive | inactive | inactive | inactive | inactive | inactive | inactive | inactive
CCCC(C)(COC(N)=O)COC(=O)NC1CC1 (centres undefined) | inactive | inactive | inactive | inactive | inactive | inactive | inactive | inactive | inactive | inactive
Clc1ccccc1Cl | inactive | inactive | inactive | inactive | inactive | inactive | inactive | inactive | inactive | inactive
CCC1C(C)=NN=C(c2ccc(OC)c(OC)c2)c2cc(OC)c(OC)cc21 (centres undefined) | inactive | inactive | inactive | inactive | inactive | inactive |  | inactive |  | inactive
CC(C)(C)c1cc(O)ccc1O | 6.31 µM (active) | 12 µM (active) and inactive | 11.2 µM (active) and 12.6 µM (active) | inactive |  | 13.5 µM (active) | 3.98 µM (active) | 15.1 µM (active) | 12 µM (active) | 13.5 µM (active)
CN1c2ccccc2C(NCCCCCCC(=O)O)c2ccc(Cl)cc2S1(=O)=O (centres undefined) | inactive | inactive | inactive | inactive | inactive | inactive | inactive | inactive | inactive | inactive
O=c1[nH]cc(N(CCCl)CCCl)c(=O)[nH]1 | inactive | inactive | inactive | inactive | inactive | inactive | inactive | inactive | inactive | inactive
Clc1ccc(C2(Cn3cncn3)OCCO2)c(Cl)c1 | inactive | inactive | inactive | inactive | inactive | inactive | inactive | inactive | inactive | inactive
c1ccc2cc(CC3=NCCN3)ccc2c1 | inactive | inactive | inactive |  | inactive | inactive | inactive | inactive | inactive | inactive
C=CCN=C=S | inactive | inactive | inactive | inactive |  |  | inactive |  |  | 
CCC1(c2ccccc2)C(=O)NC(=O)NC1=O | inactive | inactive | inactive | inactive | inactive | inactive | inactive | inactive | inactive | inactive
O=S(=O)(O)c1cc(O)ccc1O | inactive | inactive | inactive | inactive | inactive | inactive | inactive | inactive | inactive | inactive
CC(=O)O[C@H]1CC[C@H]2[C@@H]3CCC4=CC(=O)CCC4=C3C=C[C@]12C | inactive | inactive | inactive | inactive | inactive | inactive | inactive | inactive | inactive | inactive
CCC1(c2ccccc2)C(=O)NC(=O)N(C(=O)c2ccccc2)C1=O (centres undefined) | inactive | inactive | inactive | inactive | inactive | inactive | inactive | inactive | inactive | inactive
Cc1sc2ccccc2c1CC1=NCCN1 | inactive | inactive | inactive | inactive | inactive | inactive |  | inactive |  | inactive
Oc1cc(Cl)c(Cl)cc1Cl | inactive | inactive | inactive | inactive | inactive | inactive | inactive | inactive | inactive | inactive
CC(Cc1ccccc1)NC=O (centres undefined) | inactive | inactive | inactive | inactive | inactive | inactive | inactive | inactive | inactive | inactive
O=C1C2CC=CCC2C(=O)N1SC(Cl)(Cl)Cl (centres undefined) | inactive | inactive | inactive | inactive | inactive | inactive | inactive | inactive | inactive | inactive
C=CCN(C1=NCCN1)c1c(Cl)cccc1Cl | inactive | inactive | inactive | inactive | inactive | inactive | inactive |  | inactive | inactive
CC(=O)OC1CN2CCC1CC2 (centres undefined) | inactive | inactive | inactive | inactive | inactive | inactive | inactive | inactive | inactive | inactive
O=[N+]([O-])c1ccccc1 | inactive | inactive | inactive | inactive | inactive | inactive | inactive | inactive | inactive | inactive
CC[N+](C)(CC)CCOC(=O)C(O)(c1ccccc1)c1ccccc1 | inactive | inactive | inactive | inactive | inactive | inactive | inactive | inactive | inactive | inactive
O=C1CCCCC1CN1CCCCC1 (centres undefined) | inactive | inactive | inactive | inactive | inactive | inactive | inactive | inactive | inactive | inactive
ClC(Cl)(Cl)Cl | inactive | inactive | inactive | inactive | inactive | inactive | inactive | inactive | inactive | inactive
CNC1(c2ccccc2Cl)CCCCC1=O (centres undefined) | inactive | inactive | inactive | inactive | inactive | inactive | inactive | inactive | inactive | inactive
COCC(C)N(C(=O)CCl)c1c(C)csc1C (centres undefined) | inactive | inactive | inactive | inactive | inactive | inactive | inactive | inactive |  | inactive
CC(C)Nc1ccc(Nc2ccccc2)cc1 | 5.62 µM (active) | 4.78 µM (active) | 11.2 µM (active) | 8.49 µM (active) | 10.7 µM (active) | 6.75 µM (active) | 8.91 µM (active) | 15.1 µM (active) | 4.78 µM (active) | 13.5 µM (active)

Structure (SMILES) | Potency (CP260) | Potency (CP262) | Potency (CP265) | Potency (CP266) | Potency (CP268) | Potency (CP269) | Potency (CP286) | Potency (CP291) | Potency (CP297) | Potency (CP305)
CC(C)CCON=O | inactive | inactive | inactive | inactive | inactive | inactive | inactive | inactive | inactive | inactive
c1ccc2sc(SNC3CCCCC3)nc2c1 | inactive | inactive | inactive | inactive | inactive | inactive | inactive | inactive | inactive | inactive
CN1CCCC(=C(c2cccs2)c2cccs2)C1 |  |  |  | inactive |  | inactive |  |  |  | 
CCOP(=O)(OCC)O/C(=C/Cl)c1ccc(Cl)cc1Cl |  | inactive |  | inactive | inactive | inactive | inactive |  | inactive | inactive
C=CCC1(C(C)CCC)C(=O)N=C(S)NC1=O (centres undefined) | inactive |  | inactive | inactive |  |  | inactive |  |  | 
C=CCN1CC[C@]23c4c5ccc(O)c4O[C@H]2[C@@H](O)C=C[C@H]3[C@H]1C5 | inactive | inactive | inactive |  | inactive | inactive | inactive | inactive | inactive | inactive
CN1[C@@H]2CC[C@H]1CC(OC1c3ccccc3CCc3ccccc31)C2 (some centres undefined) |  | inactive | inactive | inactive | inactive | inactive |  | inactive |  | inactive
CNC(C)C(O)c1ccc(O)cc1 (centres undefined) |  | inactive | inactive | inactive | inactive | inactive | inactive | inactive | inactive | inactive
CCC(C)(S(=O)(=O)CC)S(=O)(=O)CC |  | inactive | inactive | inactive | inactive | inactive | inactive | inactive | inactive | inactive
CNC(=O)Oc1ccccc1C(=O)Nc1ccccc1 | inactive |  | inactive | inactive | inactive | inactive | inactive | inactive |  | inactive
c1ccc(C2(N3CCCC3)CCCCC2)cc1 | 8.91 µM (active) |  |  | inactive |  |  | 10 µM (active) |  | 15.1 µM (active) | 
CC12NC(Cc3ccccc31)c1ccccc12 (centres undefined) |  | inactive | 8.91 µM (active) | inactive | inactive |  |  |  | 6.01 µM (active) | inactive
O=c1c2ccccc2[se]n1-c1ccccc1 | inactive | inactive |  | inactive | inactive | inactive |  | inactive | inactive | inactive
C/C(=C\c1csc(C)n1)[C@@H]1C[C@@H]2O[C@]2(C)CCC[C@H](C)[C@H](O)[C@@H](C)C(=O)C(C)(C)[C@@H](O)CC(=O)O1 | 0.0022 µM (active) |  | 0.004 µM (active) |  |  | 0.0038 µM (active) | 0.0018 µM (active) | 0.0021 µM (active) | 0.0043 µM (active) | 
O=C(CS(=O)C(c1ccccc1)c1ccccc1)NO (centres undefined) |  | inactive | inactive | inactive | inactive | inactive | inactive | inactive | inactive | inactive
C[N+]1(C)CCCCC1COC(=O)C(O)(c1ccccc1)c1ccccc1 (centres undefined) |  | inactive | inactive | inactive | inactive | inactive | inactive | inactive | inactive | inactive
[Cl-].[Cl-].[Hg+2] |  | inactive |  | inactive |  |  |  |  |  | 
N#CC(C#N)=Cc1cc(O)c(O)c(O)c1 | 6.31 µM (active) | 15.1 µM (active) |  | 16.9 µM (active) |  | 10.7 µM (active) | 10 µM (active) |  | 15.1 µM (active) | 
O=C(CCl)c1ccc(Oc2ccc(C(=O)CCl)cc2)cc1 | inactive | inactive | inactive |  | inactive | inactive | inactive | inactive | inactive | inactive
N#CC1(N2CCCCC2)CCCCC1 |  | inactive | inactive | inactive | inactive | inactive | inactive | inactive | inactive | inactive
CCC1(c2ccccc2)C(=O)NC(=O)N(C)C1=O (centres undefined) |  | inactive |  | inactive | inactive |  | inactive | inactive | inactive | 
C[C@]12CCC(=O)C[C@@H]1CC[C@@H]1[C@@H]2CC[C@]2(C)[C@@H](O)CC[C@@H]12 |  | inactive | inactive | inactive | inactive | inactive | inactive | inactive | inactive | inactive
O=P(O)(O)C(Cl)(Cl)P(=O)(O)O | inactive | inactive | inactive |  | inactive | inactive | inactive | inactive | inactive | inactive
NCC(O)c1cccc(O)c1 (centres undefined) | inactive | inactive | inactive |  | inactive | inactive | inactive | inactive | inactive | inactive
CCC1(CC)C(=O)NC(=O)N(C)C1=O | inactive | inactive | inactive |  | inactive | inactive | inactive | inactive | inactive | inactive
Oc1cccc[c]1[Hg][Cl] | 5.62 µM (active) |  | 10 µM (active) | 9.53 µM (active) | 7.57 µM (active) | 4.26 µM (active) | 7.94 µM (active) | 10.7 µM (active) | 13.5 µM (active) | 6.01 µM (active)
C[C@H]1CCC[C@H](O)CCCCCc2cc(O)cc(O)c2C(=O)O1 |  | inactive | inactive | inactive | inactive | inactive | inactive | inactive |  | inactive
